# Compounds with a hit are over-represented: about 17% of the library has one in this group of screens.
# DT40 TDP1 CPT: growth inhibition of DT40 Tdp1-/-;hTDP1 cells with camptothecin (screen for TDP1 inhibitors) | Potency, µM (top dose mostly 46.2 µM), for inactives: top-dose activity change, negative = growth inhibition, hits mostly inhibitors | hit rate 12% among 420,000 | chicken DT40 Tdp1-/-;hTDP1 cells + 20 nM CPT, ATP luminescence, 48 h; note: % is set by controls: 0 for no effect and ±100 for the full control effect; nearly all actives have a fitted effect of over 55% in size
#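 Chicken DT40 Tdp1-/- cells stably complemented with human TDP1 were seeded at 400 cells/well in medium containing 20 nM camptothecin, exposed to pin-transferred compounds, and grown at 37 °C for at least 48 hr. Viability was read as ATP luminescence.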
# HT1080 IDH1KD tx: kills HT-1080 cells with IDH1 knockdown. HT-1080 IDH1 knockdown viability, ATP luminescence, 48 h. Potency, µM (doses to about 46.1 µM), without a hit: at the top dose activity, negative = toxicity, most hits filed as cytotoxic. hit rate 2% among 360,000. AID 686971;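 note: 0% = DMSO wells and -100% = cell-free medium wells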
#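 After a 2 h attachment period, IDH1KD HT-1080 cells took pin-transferred compound for 48 h at 37 °C; ATP-based luminescence after 10 min room-temperature reagent incubation reported viability.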
# HT1080NT lethal: kills 2HG-producing HT-1080-NT fibrosarcoma cells; hit rate 1.6% among 360,000; Potency, µM (highest dose often 46.1 µM), inactives show at the top dose activity, negative = less viability, actives largely listed as cytotoxic; HT-1080-NT fibrosarcoma viability, CellTiter-Glo ATP luminescence, 48 h;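 note: NT is the 2HG producing partner of a matched IDH1 knockdown line; 0% = DMSO-treated cells and -100% = media-only wells without cells; nearly all actives have a fitted effect of over 55% in size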
#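 750 cells/well, RPMI + 5% FBS; 2 h settle, compound pin-transfer, 48 h at 37 degrees C. CellTiter-Glo 10 min RT, luminescence. Normalized to DMSO and media-only wells.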
# TDP1 cell noCPT: qHTS for Inhibitors of human tyrosyl-DNA phosphodiesterase 1 (TDP1): qHTS in cells in absence of CPT; hit rate 15% among 420,000; Potency, µM (doses to about 46.2 µM), without a hit: top-dose activity change, negative = growth inhibition, hits mostly inhibitors; AID 686978, 2013; DT40 Tdp1-/- hTDP1 cells, no CPT, ATP luminescence, 48 h; note: % is set by controls: 0 for no effect and ±100 for the full control effect; nearly all actives have a fitted effect of over 55% in size
#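 DT40 Tdp1-/-;hTDP1 cells, no CPT (DMSO vehicle only), 400 cells/well; compounds pin-transferred; ≥48 hr, 37 °C; CellTiter-Glo 30 min RT dark, luminescence read.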
# HepG2 tox: kills HepG2 cells in TGF-b inhibitor counter-screen; HepG2 CAGA-GFP viability, ATP luminescence, 18 h; Potency, µM (titrated, usually from 46.1 µM), inactives show top-dose activity change, negative = cytotoxicity, hits mostly cytotoxic; hit rate 0.76% among 410,000; AID 588856
#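 HepG2 CAGA-GFP cells (1000/well, DMEM with 1% FBS) received compound, then TGF-beta at 500 pg/mL final, and were incubated 18 hours at 37 degrees C. Viability was read by CellTiter-Glo luminescence. Media-only wells were set as complete cell-killing and DMSO as no toxicity.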
# TGFb SMAD3 inh: blocks TGF-b signaling; hit rate 1.2% among 410,000; HepG2 CAGA-GFP TGF-b/SMAD3 reporter, GFP fluorescence, 18 h; TGF-beta stimulated, 500 pg/mL final; Potency, µM (titrated, usually from 46.1 µM), inactives show top-dose activity, negative = inhibition, most hits filed as inhibitors; note: % is set by controls: 0 for no effect and ±100 for the full control effect; nearly all actives have a fitted effect of over 65% in size
#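 HEPG2 CAGA-GFP reporter cells (1000/well, DMEM with 1% FBS) received compounds, then recombinant TGF-beta at 500 pg/mL final for 18 hours at 37 degrees C. Per-cell GFP summed per well was normalised to unstimulated and stimulated DMSO controls before curve fitting.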
# Starred values were filed as active, the others as inactive; ? = inconclusive; / = not tested or not shown; [ ] = remark or other dose. Calls come from the whole dose curve; as a rule, active = well fitted curve in the direction sought with a large enough effect; inconclusive = small, poorly fitted or top-dose-only effect, or another doubt; inactive = no such curve, though single readings can be large; an effect the other way counts as inactive or inconclusive. Potency is the fitted concentration of half-maximal effect.
SMILES,DT40 TDP1 CPT,HT1080 IDH1KD tx,HT1080NT lethal,TDP1 cell noCPT,HepG2 tox,TGFb SMAD3 inh
O=C(Nc1ccccc1)N1CCCC2(CCN(C(=O)c3cccc(F)c3)CC2)C1,0.0%,/,/,-8.5%,/,/
CSc1ncccc1C(=O)Nc1nc2ccc(Oc3ccccc3)cc2s1,20.6µM*,-8.8%,-21.1%,?,-44.9%,?
CC(C)c1c(C(=O)NCc2ccncc2)cnn1-c1nccc(-c2cccs2)n1,-12.4%[9.04 µM],/,/,-18.5%,/,/
O=C(c1ccc2c(c1)N(Cc1ccc(Cl)cc1)C(=O)c1ccccc1S2(=O)=O)N1CCc2ccccc21,5.8µM*,/,/,7.31µM*,-20.4%,-3.2%
Cc1ccc(C)c(OCC(O)CN2CCN(CCN3C(=O)c4cccc5cccc(c45)C3=O)CC2)c1 (stereo not drawn),16.4µM*,?,16.4µM*,18.4µM*,-99.0%,?
COc1ccc(CC(=O)Nc2ccc(-c3noc(-c4ccc(Cl)cc4)n3)cc2)cc1,5.17µM*,-13.6%,13.1%,?,1.7%,3.4%
COc1ccc(NS(=O)(=O)c2cc3c(cc2C)N(C(C)=O)CCO3)cc1OC,-25.0%,4.7%,14.1%,?,-7.0%,6.9%
CC(NC(=O)/C=C/c1ccco1)c1nc2ccccc2n1Cc1cccc(Cl)c1 (stereo not drawn),?,-25.4%,-2.0%,?,-29.3%,?
CCN(CC)CCCn1c2c(c(SCC(=O)N3CCCc4ccccc43)nc1=O)CCC2,?,-26.6%,?,-17.4%,-22.5%,14.0%
COC(=O)c1ccccc1NC(=O)CSc1nncn1-c1cccnc1,-4.1%,10.8%,-1.1%,0.4%,-44.0%,2.3%
COc1ccc(NC(=S)N(CCCN2CCOCC2)Cc2ccccn2)cc1,4.9%,5.9%,0.3%,-2.2%,-2.8%,-3.1%
CCOC(=O)c1c(-c2ccccc2)oc2ccc(OCC(O)CN(C)C)cc12 (stereo not drawn),?,14.6µM*,25.9µM*,23.1µM*,17.8µM*,14.1µM*
CCC(C)[C@H]1CNC(=S)N1CCc1cccc2ccccc12 (stereo partly drawn),?,8.6%,14.1%,-27.3%,-26.7%,?
Nc1c(C(=O)c2ccc(Cl)cc2)sc2nsc(SCCN3CCOCC3)c12,4.61µM*,18.7%,14.8%,9.2µM*,1.7%,3.0%
Cc1ccccc1C(=O)Nc1ccccc1C(=O)NCc1ccccc1,?,-0.9%,-3.0%,18.4µM*,1.8%,-1.4%
CC(Sc1nc(NCc2ccccc2)nc(N2CCOCC2)n1)C(=O)Nc1ccccc1 (stereo not drawn),?,-16.7%,-6.8%,20.6µM*,-37.5%,0.3%
C=Cc1ccc(CN2C(=O)N(c3ccc(CC)cc3)S(=O)(=O)c3ccccc32)cc1,?,/,/,?,-8.5%,?
c1ccc(Nc2nc(N3CCOCC3)nc(N3CCOCC3)n2)cc1,16.4µM*,-17.4%,-19.1%,16.4µM*,-25.3%,61.8%
COc1ccc(C(=O)/C=C/c2ccc(O)cc2)c2c1CC(O)C(C)(C)O2 (stereo not drawn),?,-2.6%,-1.8%,16.4µM*,-5.5%,-9.5%
COc1ccc(-n2c(=O)cnc3cnc(N4CCOCC4)nc32)cc1,?,/,/,-22.2%,/,/
C=CCNC(=O)COC(=O)c1cc(S(=O)(=O)N2CCOCC2)ccc1N1CCCCC1,-1.6%,4.5%,7.1%,-19.0%,-15.3%,14.5%
CCc1ccccc1N(CC(=O)NC(C)c1ccccc1)S(C)(=O)=O (stereo not drawn),9.1%,6.2%,5.4%,3.2%,1.0%,5.4%
